JMJD2A Tudor inh: JMJD2A Tudor domain (human) inhibition. O75164. AlphaScreen JMJD2A-Tudor / H3K4me3 peptide binding. Potency, µM (doses to about 114 µM), for the others: at the top dose activity change, negative = inhibition, hits mostly inhibitors. hit rate 4.4% among 390,000. AID 504339; also: % is scaled to controls: 0 for no effect and ±100 for the full control effect; nearly all actives have a fitted effect of over 50% in size
Target sequence (O75164 whole entry, looked up, the tested form may be a part): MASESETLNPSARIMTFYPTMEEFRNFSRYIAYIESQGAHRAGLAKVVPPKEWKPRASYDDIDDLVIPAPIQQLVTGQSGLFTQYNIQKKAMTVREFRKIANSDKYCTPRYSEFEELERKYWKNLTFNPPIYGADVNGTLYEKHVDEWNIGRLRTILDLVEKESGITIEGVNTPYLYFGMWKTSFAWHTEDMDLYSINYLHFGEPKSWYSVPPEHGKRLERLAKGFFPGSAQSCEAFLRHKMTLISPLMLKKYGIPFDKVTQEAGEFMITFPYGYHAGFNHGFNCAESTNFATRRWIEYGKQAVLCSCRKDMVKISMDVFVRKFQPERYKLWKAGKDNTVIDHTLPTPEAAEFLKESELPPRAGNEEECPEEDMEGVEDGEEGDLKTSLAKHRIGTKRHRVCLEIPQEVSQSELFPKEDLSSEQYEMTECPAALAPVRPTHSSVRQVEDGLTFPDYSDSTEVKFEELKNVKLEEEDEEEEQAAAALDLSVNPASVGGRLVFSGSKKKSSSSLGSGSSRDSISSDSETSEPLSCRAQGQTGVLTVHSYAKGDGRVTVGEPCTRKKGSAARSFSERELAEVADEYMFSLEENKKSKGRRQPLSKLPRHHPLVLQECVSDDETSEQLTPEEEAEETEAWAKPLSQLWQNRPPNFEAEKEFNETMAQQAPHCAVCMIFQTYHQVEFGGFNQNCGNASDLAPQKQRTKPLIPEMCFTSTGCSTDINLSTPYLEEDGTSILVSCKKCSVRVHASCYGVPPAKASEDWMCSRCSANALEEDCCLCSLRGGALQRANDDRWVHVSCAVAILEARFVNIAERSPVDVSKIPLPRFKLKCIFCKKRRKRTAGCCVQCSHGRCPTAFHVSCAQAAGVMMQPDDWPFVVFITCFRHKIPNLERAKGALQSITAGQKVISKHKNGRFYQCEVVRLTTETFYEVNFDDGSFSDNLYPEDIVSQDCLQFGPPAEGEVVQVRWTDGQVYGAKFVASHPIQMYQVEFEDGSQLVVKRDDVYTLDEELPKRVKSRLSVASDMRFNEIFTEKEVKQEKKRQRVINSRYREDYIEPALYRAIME
Sfp inh: inhibitors of Bacillus subtilis Sfp phosphopantetheinyl transferase; AID 1490; Potency, µM, inactives show largest response in the series, negative = inhibition, usual class: inhibitors; Q9F4F7; Biochemical Sfp PPTase activity, qHTS; hit rate 3.5% among 310,000;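 also: the enzyme is Sfp with the accession as filed and its product quenches rhodamine fluorescence; 0% = enzyme reaction without inhibitor and -100% = no enzyme wells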
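Step 1, compound plus 15 nM Sfp-PPTase, 15 min, room temperature. Step 2, add rhodamine-CoA (5 uM) and BHQ-2-YbbR (12.5 uM). Step 3, read 525/598 nm fluorescence at 0 and 30 min.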
HP1b chromo inh: HP1-beta chromodomain-methylated histone interaction inhibition; P83916; AlphaScreen HP1-beta / biotin-H3K9me3 peptide binding; Potency, µM (top dose mostly 114 µM), for the others: at the highest dose activity change, negative = inhibition, most hits filed as inhibitors; hit rate 0.56% among 390,000; also: nearly all actives have a fitted effect of over 70% in size
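HP1-beta protein (50 nM final) preincubated 30 min at room temperature with biotinylated H3(1-18)K9me3 peptide (50 nM) in PBS pH 7.4, 0.01% Tween-20, then compound added for 30 min. AlphaScreen streptavidin donor/nickel chelate acceptor beads (10 ug/mL final), 30 min dark, luminescence read.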
BAZ2B block: inhibitors of human BAZ2B bromodomain; Q9UIF8; AlphaScreen BAZ2B-H3K14Ac peptide displacement; Potency, µM (titrated, usually from 114 µM), inactives show at the top dose activity change, negative = inhibition, hits mostly inhibitors; hit rate 4.4% among 360,000; AID 504333; also: % is scaled to controls: 0 for no effect and ±100 for the full control effect; nearly all actives have a fitted effect of over 60% in size
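BAZ2B (50 nM) with biotin-H3(5-23)K14Ac peptide (50 nM) in PBS pH 7.4, 0.01% Tween-20, preformed 30 min, then compound 30 min at room temperature; top concentration 110uM. AlphaScreen streptavidin donor/nickel chelate acceptor beads (10 ug/mL final), 20 min dark, signal read.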
G9a block: blocks human histone lysine methyltransferase G9a; Q96KQ7; G9a H3K9 monomethylation, AlphaScreen, 2 h; Potency, µM (top dose mostly 102 µM), for the others: at the highest dose activity, negative = inhibition, hits mostly inhibitors; hit rate 8.8% among 350,000; AID 504332; also: % is scaled to controls: 0 for no effect and ±100 for the full control effect; nearly all actives have a fitted effect of over 75% in size
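G9a (20 nM) preincubated 15 min RT with compounds, then 500 nM biotinylated H3K9 peptide and 20 uM SAM added; 2 h RT reaction. Monomethyl-H3K9 product detected by AlphaScreen with anti-H3K9me1 antibody, streptavidin donor and anti-rabbit IgG acceptor beads.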
An asterisk follows results filed as active; ? = inconclusive; . = no result given; ! = a repeat was not active; [ ] = another dose, or the depositor's remark. In the library only some 12% were active in any assay of this set; here they are far more common. Calls follow the shape of the dose curve; as a rule, active = well fitted curve in the direction sought with a large enough effect; inconclusive = small, poorly fitted or top-dose-only effect, or another doubt; inactive = no such curve, though single readings can be large; an effect the other way counts as inactive or inconclusive. Potency is read from the fitted curve at half-maximal effect.

SMILES	JMJD2A Tudor inh	Sfp inh	HP1b chromo inh	BAZ2B block	G9a block
Cc1ccc(S(=O)(=O)NNC(=O)C(=O)NNS(=O)(=O)c2ccc(C)cc2)cc1	35µM*	28%	33%	-38%	19%
COc1ccc(NC(=S)NNC(=S)Nc2cccc(C(F)(F)F)c2)cc1	?	20µM*	?	?	22µM*
COc1ccccc1N1CCN(CC(O)COc2cc(C)cc(C)c2)CC1 (stereo not given)	79µM*	.	15%	?	?
CN(C)S(=O)(=O)c1ccc(/C(O)=C2/C(=O)C(=O)N(Cc3cccnc3)C2c2cccs2)cc1 (stereo not given)	-17%	-10%	36%	-13%	40µM*
COc1cc(S(=O)(=O)N(Cc2ccccc2)CC2CCCO2)ccc1-n1cnnn1 (stereo not given)	-5%	12%	7%	-14%	0%
COc1ccc(-n2cc(C(=O)NCc3ccccc3Cl)c3ccccc3c2=O)cc1	-7%	.	45%	5%	-1%[59 µM]
COc1c[nH]n(C2CCCCC2)c(=O)c1=O	20µM*	-4%	7%	?	22µM*
CCCCOc1ccc(C(=O)N/C(=C/C=C/c2ccccc2)C(=O)NC)cc1	-31%	?	7%	-29%	-50%
CC/C(=N/NS(=O)(=O)c1ccc(Cl)cc1)c1ccc(O)cc1	-12%	8%	29%	-4%	?
COc1ccc(CCC(C)N2CCOCC2)cc1 (stereo not given)	-8%	14%	31%	7%	-1%
COC(=O)c1ccc(NS(=O)(=O)c2ccccc2)o1	-27%	14%	8%	-31%	40µM*
C#CCOCCOCCOCCNc1nc(N2CCN(C(=O)CCCCCCCCCCNC(=O)[C@H](CO)n3cc(CCCSC)nn3)CC2)nc(N2CCN(C(=O)CCCCCCCCCCNC(=O)[C@H](CCCCN)n3cc(CCO)nn3)CC2)n1	56µM*	.	?	.	.
CCSc1nnc(NC(=O)c2nc3nc(C)cc(C)n3n2)s1	16µM*	?	10%	-39%	-30%
COC(=O)C1=C(C)N(Cc2ccc(C)cc2)C(=O)C1	-1%	10%	25%	1%	-8%
C#CCOCCOCCOCCNc1nc(N2CCN(C(=O)[C@H](CCC(=O)O)n3cc([C@@H](N)CO)nn3)CC2)nc(N2CCN(C(=O)[C@H](CCC(=O)O)n3cc([C@@H](N)CCSC)nn3)CC2)n1	79µM*	.	7%	.	.
COc1ccccc1-c1oc2ccccc2c1C#CC1(O)CCCCC1	-1%	.	47%	.	.
COc1ccc(-n2cc(-c3ccc(Cl)cc3)[nH]c2=S)cc1	0%	2%	47%	-2%	.
COc1cc2c(C#N)c(N3CCCCC3)nc(N)c2c(N)n1	-10%	-5%	45%	-1%	11%
CC1(c2ccccc2)NC(=O)N(CC(=O)Nc2ccc(S(=O)(=O)Nc3ncccn3)cc2)C1=O (stereo not given)	-1%	.	25%	6%	15%[2.33 µM]
COCc1cc(C)nc(SCC(=O)Nc2ccc3c(c2)n(C)c(=O)n3C)c1C#N	-9%	5%	23%	-13%	.
O=C(O)C(Cc1ccccc1)N1CCS(=O)(=O)CC1 (stereo not given)	-8%[57.1 µM]	-4%	20%	-5%	31%
COc1cccc(C(=O)COC(=O)COc2c(C)cc(C)cc2C)c1	66%	.	129%	52%	55%[59 µM]
Cc1ccc(C2=NN=C(NC(=O)CSc3nc(C)cc(C)n3)SC2)cc1	.	40µM*	.	-36%	28µM*
OCCC1CN(Cc2cccn2-c2ccccn2)CCN1C1CCCCC1 (stereo not given)	-5%	4%	14%	-3%	.
Cc1noc(NS(=O)(=O)c2ccc(NC(=O)c3ccc(N4C(=O)c5ccccc5C4=O)cc3)cc2)c1C	-35%	19%	-5%	50µM*	2%
SMILES	JMJD2A Tudor inh	Sfp inh	HP1b chromo inh	BAZ2B block	G9a block
COc1cnc(-c2ccccn2)nc1Sc1cccc(Cl)c1	?	-4%	15%	-3%	66%[59 µM]
CC(=O)Nc1ccc(S(=O)(=O)N(Cc2cccnc2)Cc2cc3ccccc3[nH]c2=O)cc1	11%	3%	29%	-17%	19%
CCCCC(=O)NNC(=S)NC(=O)CCC	50µM*	79µM*	21%	26%	10µM*
CCc1cc(Br)ccc1N1C(=O)C2CC=CCC2C1=O (stereo not given)	4%	-7%	28%	36%	?
Cc1cc(C)cc(NC(=O)c2ccc(S(=O)(=O)C(F)F)cc2)c1	-9%	21%	28%	7%	50µM*
C[n+]1cc2c3c(ccc2c2ccc4cc5c(cc4c21)OCO5)OCO3	89µM*	8.9µM*!	-18%	.	1.9µM*
CC1(C)CC(=O)C(C(=O)C2CCN(S(=O)(=O)c3ccccc3)CC2)C(=O)C1	100µM*	5%	12%	-9%	-28%
Nc1ncc(-c2ccccc2)n1CC1CCCO1 (stereo not given)	?	?	6%	20µM*	29%[0.501 µM]
CCCn1c(O)c(C=Nc2ccccc2)sc1=S	-22%[11.4 µM]	8%	25%	-12%	-24%
CCN(CC)c1ccc(NC(=O)CN2CCN(c3ccccc3F)CC2)cc1	56µM*	-3%	50µM*	40µM*	8.9µM*
COc1ccccc1NC(=O)CCn1cnc2ccccc2c1=O	5µM*	.	?	?	9%[12.7 µM]
COc1ccc(NC(=O)/C=C/c2ccco2)cn1	-18%[57.1 µM]	-88%	6%	?	45µM*
O=C(O)C1CSC(c2ccco2)N1 (stereo not given)	-22%[11.4 µM]	?	40µM*	50µM*	3.2µM*
O=C(O)CCNC1C=CS(=O)(=O)C1 (stereo not given)	6%	13%	81%	3%	-5%
CCN1CCCc2cc(CN(CCN3CCOCC3)C(=S)Nc3ccccc3C)ccc21	-20%[11.4 µM]	2%	31%	-35%	3%[59 µM]
S=c1[nH]nc(COc2ccccc2)n1/N=C/c1cccs1	?	79µM*	-20%	-29%	1.4µM*
COc1cccc(NC(=O)NC2(C(F)(F)F)Oc3ccccc3O2)c1	71µM*	-7%	20%	11%	3.5µM*
Cc1c(S(=O)(=O)N2CCc3ccccc3C2)c(=O)n(C)c(=O)n1C	1%	16%	22%	10%	50µM*
CCCc1sc(C(=O)Nc2nnc(C3CC3)s2)cc1CC	-13%	.	-1%	-1%	?
CN(CCC#N)C(=O)COc1ccc(Br)cc1Cl	-16%	22%	24%	-6%	-7%[12.7 µM]
CCSCc1nnc(SCC(=O)Nc2nccs2)n1CC	-14%	11%	-4%	-21%	1%
COc1nc(N2CCCCCC2)nc(N2CCCCCC2)n1	27%	-7%	108%	37%	62%[59 µM]
C=CCn1c(CCC(O)COCCCCC)n[nH]c1=S (stereo not given)	20µM*	?	-14%	-20%	28µM*
C#CCOCCOCCOCCNc1nc(N2CCN(C(=O)[C@H](Cc3cc4ccccc4[nH]3)n3cc([C@@H](N)C(C)CC)nn3)CC2)nc(N2CCN(C(=O)[C@H](CCCCN)n3cc([C@@H](N)CO)nn3)CC2)n1 (stereo not given in full)	.	1%	.	25µM*	14%[12.7 µM]
O=S(=O)(c1ccccc1)N1CCN(c2nc(-c3cccnc3)nc3ccccc23)CC1	-22%	.	24%	50µM*	3%[0.501 µM]
O=C(C1=C[C@@H](c2coc3ccccc3c2=O)C[C@@H](OCc2ccc(CO)cc2)O1)N1CCN(Cc2ccccc2)CC1	-35%	3%	11%	-30%	8%[12.7 µM]
CCn1c(-c2csc(-c3ccccc3)n2)n[nH]c1=S	-28%	-1%	60%	-32%	1.4µM*
COc1ccc(-n2c(=S)[nH]c3cc(C(=O)NCCCN4CCOCC4)ccc3c2=O)cc1OC	22µM*	-22%	34%	?	35µM*
